Results taken from PubChem BioAssay (NCATS).
For part of these data: Results with a measured potency or affinity are listed apart. Activity calls are given as the source filed them.

What was measured:
[1] = Ebola virus entry assay, blue channel fluorescence
[2] = Ebola virus entry reporter assay, green channel fluorescence
[3] = Ebola virus entry cell assay, ratio channel

Measured: outcome

O=C1[O][Bi][O]c2ccccc21
inactive: all assays above

CC(C)CN(C[C@@H](O)[C@H](Cc1ccccc1)NC(=O)O[C@@H]1CCOC1)S(=O)(=O)c1ccc(N)cc1
inactive: all assays above

CCOC(=O)[C@H](CCc1ccccc1)N[C@H]1CCCN2CCC[C@@H](C(=O)O)N2C1=O
inactive: all assays above

CC1(C)S[C@@H]2[C@H](NC(=O)[C@H](N)c3ccc(O)cc3)C(=O)N2[C@H]1C(=O)O
inactive: all assays above

CCC(=O)OC(OP(=O)(CCCCc1ccccc1)CC(=O)N1C[C@H](C2CCCCC2)C[C@H]1C(=O)O)C(C)C (some centres undefined)
inactive: all assays above

CC(=O)N1CCN(c2ccc(OC[C@H]3CO[C@](Cn4ccnc4)(c4ccc(Cl)cc4Cl)O3)cc2)CC1
inactive: all assays above

C=CC1=C(C(=O)O)N2C(=O)[C@@H](NC(=O)/C(=N/OCC(=O)O)c3csc(N)n3)[C@H]2SC1 (stereo in doubt)
inactive: all assays above

CNC(C)[C@@H]1CC[C@@H](N)[C@@H](O[C@H]2[C@H](O)[C@@H](O[C@H]3OC[C@](C)(O)[C@H](NC)[C@H]3O)[C@H](N)C[C@@H]2N)O1 (some centres undefined)
inactive: all assays above
